In PubChem BioAssay AID2501 (Southern Research Specialized Biocontainment Screening …, 2010):
The whole screen tested about 2,200 compounds, of which about 1,200 (55%) were called active. Cut-off not given; nearly all actives show IC50 up to about 92 µM. So high a share suggests a set chosen from earlier hits. This is one part of the list.

assay: counter assay for TAg ATPase ADP read-out – biochemical, ADP-Hunter, fluorescence, counter-screen (AID 2501); details: series mostly up to 100 µM;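 further: purified T antigen ATPase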

With `C/C(=C/c1oc2ccc(O)cc2c1[N+](=O)[O-])N(C)C` as the compound, how does the IC50 read?
The IC50 was 5.75 µM (active).

With `C=CCNc1nnc(SC2CC(=O)N(c3ccc(OC)cc3)C2=O)s1` (stereo not drawn) as the compound, how does the IC50 read?
The IC50 was 11.2 µM (active).

Which IC50 does the source give for `CCc1cc2c(Nc3ccc(O)cc3)nc(C)nc2s1` here?
Its IC50 is 4.69 µM (active).

Which IC50 does the source give for `O=C(Nc1ccon1)c1cc2ccccc2oc1=O` here?
Its IC50 is “inactive”.

For `O=C(N/N=C/c1c[nH]c2ccccc12)c1ccc(O)c(O)c1`, which IC50 is on record?
Its IC50 is 7.17 µM (active).

With `CC(C)CN(Cc1c(O)ccc2c3c(c(=O)oc12)CCC3)CC(C)C` as the compound, how does the IC50 read?
The IC50 was 5.92 µM (active).

For `CN(C)/C=C(\C#N)C(=O)Nc1ccc(O)cc1F`, which IC50 is on record?
Its IC50 is 10.3 µM (active).

With `CC(=O)N(c1ccc2oc(=O)sc2c1)S(=O)(=O)c1ccccc1` as the compound, how does the IC50 read?
Its IC50 is 62.1 µM (active).

With `Cc1ccc(C2=NOC(=O)/C2=C\c2ccccc2)cc1` as the compound, how does the IC50 read?
Its IC50 is “inactive”.

Which IC50 does the source give for `CN=C1S/C(=C\c2ccc(O)c(OC)c2)C(=O)N1C` here?
Its IC50 is 4.35 µM (active).

With `O=C(c1nnsc1S(=O)c1ccc(Cl)cc1)N1CCOCC1` (stereo not drawn) as the compound, how does the IC50 read?
Its IC50 is “inactive”.

Which IC50 does the source give for `CCCc1cc(C(N)=O)c(NC(=O)c2ccoc2C)s1` here?
Its IC50 is “inactive”.

With `CCOc1c(Br)cc(CNc2ccc(N3CCN(C(C)=O)CC3)cc2)cc1OC` as the compound, how does the IC50 read?
Its IC50 is 7.66 µM (active).

With `Cc1occc1-c1nnc(SCC(=O)Nc2ccc(F)cc2)n1Cc1ccccc1` as the compound, how does the IC50 read?
The IC50 was “inactive”.

For `Cn1cccc1Cc1nnc(SCC(=O)NCC2CCCO2)n1C` (stereo not drawn), which IC50 is on record?
The IC50 was “inactive”.

With `N#C/C(=C/c1ccc(O)c(O)c1)c1nc2ccccc2[nH]1` as the compound, how does the IC50 read?
The IC50 was 5.71 µM (active).

Which IC50 does the source give for `Cc1ccc(Cn2c(=S)[nH]c3ccc(N4CCOCC4)cc3c2=O)o1` here?
Its IC50 is “inactive”.

Which IC50 does the source give for `O=C(COc1ccc([N+](=O)[O-])cc1)NNC(=O)Nc1ccc([N+](=O)[O-])cc1` here?
Its IC50 is “inactive”.

Which IC50 does the source give for `O=C(CSc1nc2ccccc2c(=O)[nH]1)c1ccc(O)c(O)c1` here?
The IC50 was 9.7 µM (active).

For `O=C(O)c1ccc(-n2c(-c3cc(-c4ccco4)[nH]n3)n[nH]c2=S)cc1`, which IC50 is on record?
Its IC50 is “inactive”.

Which IC50 does the source give for `Cc1ccn2cc(-c3ccc(O)c(O)c3)nc2c1` here?
Its IC50 is 7.1 µM (active).

For `Cc1cc(C(=O)NNC(=O)CN2C(=O)NC(C)(c3ccccc3)C2=O)c(C)o1` (stereo not drawn), which IC50 is on record?
Its IC50 is “inactive”.

Which IC50 does the source give for `CN(C)c1ccc(Nc2nc(N)c([N+](=O)[O-])c(N3CCOCC3)n2)cc1` here?
The IC50 was 4.28 µM (active).

With `COc1cc(/C=C2\SC(=S)N(NS(=O)(=O)c3ccccc3)C2=O)ccc1O` as the compound, how does the IC50 read?
The IC50 was 12.1 µM (active).

With `COc1cccc(-n2c(SCc3cc(=O)oc4cc(O)c(O)cc34)nc3ccccc3c2=O)c1` as the compound, how does the IC50 read?
Its IC50 is 49.8 µM (active).

Which IC50 does the source give for `CC1(C)C(/C=C/C=C/C=C/C=C2\N(CCCCS(=O)(=O)O)c3ccc4ccccc4c3C2(C)C)=[N+](CCCCS(=O)(=O)[O-])c2ccc3ccccc3c21` here?
Its IC50 is 10.5 µM (active).

With `CC(C)(C)c1cc[n+](C2=C([O-])c3ccccc3C(=O)/C2=N\S(=O)(=O)c2ccccc2)cc1` as the compound, how does the IC50 read?
Its IC50 is “inactive”.

Which IC50 does the source give for `O/N=C(\c1ccc2c(c1)OCCO2)C1CCCCC1` here?
The IC50 was “inactive”.

Which IC50 does the source give for `Cc1occc1C(=O)N/N=C/C=C/c1ccc(N(C)C)cc1` here?
Its IC50 is 12.2 µM (active).

Which IC50 does the source give for `Cc1cc(C)c(S(=O)(=O)Nc2ccc(O)cc2)cc1C` here?
The IC50 was 12.1 µM (active).

Which IC50 does the source give for `CC(OC(=O)c1ccccc1C(=O)N(C)c1ccccc1)C(=O)Nc1ccc(C(N)=O)cc1` (stereo not drawn) here?
Its IC50 is “inactive”.

With `COc1ccc(-c2nnc(SCC(=O)c3ccc[nH]3)n2-c2ccccc2)cc1` as the compound, how does the IC50 read?
The IC50 was “inactive”.

With `CCn1cnc2cc(NCc3cccc(OC)c3O)ccc21` as the compound, how does the IC50 read?
Its IC50 is 3.71 µM (active).

Which IC50 does the source give for `Cc1ccc(C)n1Cc1ccc(C(=O)O)cc1` here?
The IC50 was “inactive”.

With `CCNc1ccc(N=Nc2c(C)n(C)n(-c3ccccc3)c2=O)cc1` as the compound, how does the IC50 read?
The IC50 was 3.42 µM (active).

Which IC50 does the source give for `Cc1cccc(/C=N/n2c(-c3ccncc3)n[nH]c2=S)c1` here?
The IC50 was 88.6 µM (active).

With `CCN(CC)c1ccc(-c2nc3cnccn3c2NC2CCCC2)cc1` as the compound, how does the IC50 read?
Its IC50 is 12.1 µM (active).

Which IC50 does the source give for `COc1ccc(S(=O)(=O)N(CC(=O)NCc2ccccn2)c2ccc(Cl)cc2)cc1` here?
The IC50 was “inactive”.

With `Oc1ccccc1C(=S)N1CCCCCC1` as the compound, how does the IC50 read?
Its IC50 is 13.9 µM (active).

With `COc1ccc(/C=C2\C(=O)ON=C2c2ccccc2)cc1OC` as the compound, how does the IC50 read?
The IC50 was “inactive”.

With `O=C1c2ccccc2S(=O)(=O)c2cc(C(=O)N3CCC(N4CCCC4)CC3)ccc21` as the compound, how does the IC50 read?
Its IC50 is “inactive”.

With `Cc1coc2c1C(=O)C(=O)c1c-2ccc2c(C)cccc12` as the compound, how does the IC50 read?
The IC50 was “inactive”.

Which IC50 does the source give for `COc1ccc(CNc2ccc(N3CCOCC3)cc2)cc1` here?
Its IC50 is 10.5 µM (active).

With `O=C(O)/C=C/C(=O)Nc1ccc(Cl)cc1C(=O)c1ccccc1` as the compound, how does the IC50 read?
The IC50 was “inactive”.

For `CCN1C(=O)CC(N2CCC(Nc3ccc(OC)cc3)CC2)C1=O` (stereo not drawn), which IC50 is on record?
Its IC50 is 4.87 µM (active).

With `O=C(Nc1nc(-c2ccco2)c(-c2ccco2)s1)c1ccco1` as the compound, how does the IC50 read?
Its IC50 is “inactive”.

Which IC50 does the source give for `Cc1[nH]nc2c1C(C(C)c1ccccc1)C(C#N)=C(N)O2` (stereo not drawn) here?
The IC50 was “inactive”.

With `Cc1cc2cc3c(N)[nH]nc3nc2cc1C` as the compound, how does the IC50 read?
Its IC50 is 6.68 µM (active).

For `O=S(=O)(O)c1cccc2c(N=Nc3ccc(O)c4ncccc34)cccc12`, which IC50 is on record?
The IC50 was “inactive”.

For `CN=c1scc(C)n1/N=C/c1cc(Br)c(O)c(OC)c1`, which IC50 is on record?
Its IC50 is 5.68 µM (active).

For `CN(C)CCN(C(=O)c1ccccc1Cl)c1nc2c(Cl)cccc2s1`, which IC50 is on record?
The IC50 was “inactive”.

For `O=C(Cn1c(=O)n(Cc2ccco2)c(=O)c2c3c(sc21)CCCCC3)c1ccccc1`, which IC50 is on record?
Its IC50 is “inactive”.

With `CC(=O)Nc1ccc(OCCOc2ccc(/C=C3\C(=N)N4N=C(C)SC4=NC3=O)cc2)cc1` as the compound, how does the IC50 read?
Its IC50 is “inactive”.

For `CC1=C(C#N)c2nc(N)c(C#N)c(C)c2/C1=C\c1ccc(OCC(=O)O)c(Cl)c1`, which IC50 is on record?
The IC50 was 95.7 µM (active).

With `O=C(O)/C=C/c1ccc(O)c(O)c1` as the compound, how does the IC50 read?
The IC50 was 6.76 µM (active).

For `COc1ccccc1C(C)NS(=O)(=O)c1cccs1` (stereo not drawn), which IC50 is on record?
Its IC50 is “inactive”.

With `CCN(CC)c1ccc(NC(=O)C2CC(=O)N(Cc3ccccc3)C2)cc1` (stereo not drawn) as the compound, how does the IC50 read?
Its IC50 is 5.88 µM (active).

For `Cc1ccc2oc(C(=O)Nc3nonc3C)c(C)c2c1`, which IC50 is on record?
Its IC50 is “inactive”.

With `N#Cc1c(Nc2ccccc2Cl)s[nH]c1=O` as the compound, how does the IC50 read?
The IC50 was “inactive”.

With `CN1CC(C(=O)O)Cc2c1ccc1ccccc21` (stereo not drawn) as the compound, how does the IC50 read?
Its IC50 is 8.64 µM (active).

Which IC50 does the source give for `CCCCN1C(=O)/C(=C(/C#N)C(N)=O)c2ccccc21` here?
Its IC50 is “inactive”.

With `CCc1ccc(OCc2nnc(SCC(=O)Nc3cccc(C(=O)N4CCOCC4)c3)o2)cc1` as the compound, how does the IC50 read?
Its IC50 is “inactive”.

With `NC(=O)N/N=C/c1ccc(N2CCOCC2)s1` as the compound, how does the IC50 read?
The IC50 was 10.7 µM (active).

For `O=C(O)C1Nc2ccc(OC(F)(F)F)cc2C2C=CCC12` (stereo not drawn), which IC50 is on record?
Its IC50 is “inactive”.

With `CCCCSc1cc(C)nc(N)n1` as the compound, how does the IC50 read?
The IC50 was “inactive”.

With `O=c1[nH]c2cc3c(cc2cc1C(c1nnnn1CC1CCCO1)N1CCCCCC1)OCCO3` (stereo not drawn) as the compound, how does the IC50 read?
The IC50 was “inactive”.

With `O=c1oc2cc(O)ccc2c2ccccc12` as the compound, how does the IC50 read?
Its IC50 is 8.47 µM (active).

With `O=C(Nc1ccc(S(=O)(=O)N2CCCC2)cc1)N1c2ccccc2Sc2ccccc21` as the compound, how does the IC50 read?
Its IC50 is “inactive”.
